This is an account of results in PubChem BioAssay (NCI).

Molecules are shown by their SMILES. The panel holds about 79,000 compounds, 15% with a hit somewhere; the sample as a whole holds those more often. Unmarked numbers belong to inactive results. Active and inactive are the calls of the source. No stated cut-off is given here; in the data, active means growth inhibition above about 70%; inactive means the rest.

Assay [1] is described as follows: NCI Yeast Anticancer Drug Screen. Data for the rad50 strain (AID 155).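 Further: 0% = growth of vehicle-only cultures of the same strain.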 To be noted: S. cerevisiae rad50 strain growth inhibition, stronger effect = higher value. The essentials: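 Inhibition values express reduced yeast growth in compound-treated cultures relative to vehicle-treated controls.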
The nature of assay [2]: NCI Yeast Anticancer Drug Screen. Data for the mec2-1 strain (AID 157). The following applies: S. cerevisiae mec2-1 strain, stronger effect = higher value. Put shortly:
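Vehicle-treated cultures served as reference for growth inhibition of compound-exposed mec2-1 yeast.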

Assay [3] can be described thus: NCI Yeast Anticancer Drug Screen. Data for the sgs1 mgt1 strain (AID 161).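 Further: 0% = growth of cultures given vehicle only.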 The following applies: S. cerevisiae sgs1 mgt1 strain, stronger effect = higher value. The essentials:
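Test agents were incubated with a DNA-repair-mutant yeast strain. Growth was then read and compared against vehicle-treated controls.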

The nature of assay [4]: NCI Yeast Anticancer Drug Screen. Data for the cln2 rad14 strain (AID 165).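 Further: 0% = growth equal to vehicle treated cultures.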 The following applies: S. cerevisiae cln2 rad14 strain, stronger effect = higher value. Put shortly:
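Each compound was tested on cln2 rad14 yeast. Inhibition of growth was calculated against vehicle-exposed controls.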

Assay [5] in a line: NCI Yeast Anticancer Drug Screen. Data for the bub3 strain (AID 167). The following applies: S. cerevisiae bub3 mutant strain, stronger effect = higher value. Put shortly:
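Steps: expose the mutant yeast strain to compound; grow alongside vehicle-treated cultures; measure growth; express inhibition against the vehicle cultures.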

Assay [6] is described as follows: NCI Yeast Anticancer Drug Screen. Data for the mlh1 rad18 strain (AID 175). To be noted: S. cerevisiae mlh1 rad18 strain growth inhibition, stronger effect = higher value. The essentials: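 Vehicle-treated cultures served as the reference for growth inhibition in a yeast strain carrying DNA damage repair alterations exposed to each compound.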
The mark [7] stands for this setting: at 5.0 µM (retest, dose inferred, filed as 0.5).
Where [8] appears, read: at 50.0 µM (retest, dose inferred, filed as 5.0).

Regarding `COc1cccc(-c2cc(=O)c3c(C)ccnc3[nH]2)c1`, the growth inhibition in assay [1] (setting [7]) was 8%; in assay [1] (setting [8]), 8%; in assay [1] (at 50.0 µM), 80.5% (active); in assay [2] (setting [7]) it was 4%; in assay [2] (setting [8]) it was 4%; in assay [2] (at 50.0 µM), 49.8%. The growth inhibition is 15% in assay [3] (setting [7]); 15% in assay [3] (setting [8]); 70.8% (active) in assay [3] (at 50.0 µM); -4% in assay [4] (setting [7]); -4% in assay [4] (setting [8]); 30% in assay [4] (at 50.0 µM). Besides, the growth inhibition is -9% in assay [5] (setting [7]); -9% in assay [5] (setting [8]); 68% in assay [5] (at 50.0 µM); 14% in assay [6] (setting [7]); 14% in assay [6] (setting [8]); 61.8% in assay [6] (at 50.0 µM).

Consider `O=C(O)c1c[nH]c2cc(Cl)ccc2c1=O`, for which the growth inhibition in assay [1] (setting [7]) was 4%; in assay [1] (setting [8]), -5%; in assay [1] (at 50.0 µM), -1.55%; in assay [2] (setting [7]), 1%; in assay [2] (setting [8]) it was 5%; in assay [2] (at 50.0 µM), -20.9%. Moreover, the growth inhibition is -8% in assay [3] (setting [7]); -3% in assay [3] (setting [8]); -22.1% in assay [3] (at 50.0 µM); 2% in assay [4] (setting [7]); 1% in assay [4] (setting [8]); 90.9% (active) in assay [4] (at 50.0 µM). Besides, the growth inhibition in assay [5] (setting [7]) is 1%; in assay [5] (setting [8]), -2%; in assay [5] (at 50.0 µM) it was -19.8%; in assay [6] (setting [7]) it was -1%; in assay [6] (setting [8]), -4%; in assay [6] (at 50.0 µM), 12.2%.

Regarding `O=Cc1c(O)ccc2ccccc12`, the growth inhibition was 12% in assay [1] (setting [7]); 99% (active) in assay [1] (setting [8]); 99.2% (active) in assay [1] (at 50.0 µM); 8% in assay [2] (setting [7]); 98% (active) in assay [2] (setting [8]); 99.4% (active) in assay [2] (at 50.0 µM). The growth inhibition in assay [3] (setting [7]) is 11%; in assay [3] (setting [8]) it was 99% (active); in assay [3] (at 50.0 µM), 99.2% (active); in assay [4] (setting [7]), 6%; in assay [4] (setting [8]) it was 99% (active); in assay [4] (at 50.0 µM), 99% (active). Further, the growth inhibition was 2% in assay [5] (setting [7]); 98% (active) in assay [5] (setting [8]); 99.5% (active) in assay [5] (at 50.0 µM); 17% in assay [6] (setting [7]); 98% (active) in assay [6] (setting [8]); 99.2% (active) in assay [6] (at 50.0 µM).

Regarding `CS(=O)(=O)OCCN(CCOS(C)(=O)=O)c1ccc(C=Nc2cccc(Br)c2)c(Cl)c1`, the growth inhibition in assay [1] (setting [7]) is 1%; in assay [1] (setting [8]), 22%; in assay [1] (at 50.0 µM), 41.5%; in assay [2] (setting [7]), -3%; in assay [2] (setting [8]) it was 1%; in assay [2] (at 50.0 µM) it was -2.3%. Moreover, the growth inhibition in assay [3] (setting [7]) was -3%; in assay [3] (setting [8]), 12%; in assay [3] (at 50.0 µM) it was 2.5%; in assay [4] (setting [7]), -4%; in assay [4] (setting [8]) it was -4%; in assay [4] (at 50.0 µM), -49.9%. For the same molecule, the growth inhibition in assay [5] (setting [7]) was 0%; in assay [5] (setting [8]) it was 1%; in assay [5] (at 50.0 µM), 6.85%; in assay [6] (setting [7]) it was 5%; in assay [6] (setting [8]), 36%; in assay [6] (at 50.0 µM) it was 68.5%.

`Nc1ncnc2c1ncn2C1OCC(OCc2ccccc2)C(OCc2ccccc2)C1OCc1ccccc1` (stereo not given): the growth inhibition in assay [1] (setting [7]) is 9%; in assay [1] (setting [8]) it was 99% (active); in assay [1] (at 50.0 µM), 98.3% (active); in assay [2] (setting [7]), -25%; in assay [2] (setting [8]), 100% (active); in assay [2] (at 50.0 µM), 96% (active). Moreover, the growth inhibition in assay [3] (setting [7]) was 13%; in assay [3] (setting [8]), 98% (active); in assay [3] (at 50.0 µM), 99.2% (active); in assay [4] (setting [7]), 6%; in assay [4] (setting [8]) it was 98% (active); in assay [4] (at 50.0 µM), 96.8% (active). For the same molecule, the growth inhibition in assay [5] (setting [7]) was 13%; in assay [5] (setting [8]), 99% (active); in assay [5] (at 50.0 µM), 97.5% (active); in assay [6] (setting [7]) it was -4%; in assay [6] (setting [8]) it was 99% (active); in assay [6] (at 50.0 µM) it was 98.1% (active).

For `CC(C)(C)c1ccc(C(=O)n2c(=S)oc3ccc(Cl)cc32)cc1`, the growth inhibition in assay [1] (setting [7]) is 50%; in assay [1] (setting [8]) it was 85% (active); in assay [1] (at 50.0 µM), 65%; in assay [2] (setting [7]), 44%; in assay [2] (setting [8]), 91% (active); in assay [2] (at 50.0 µM) it was 61.4%. Moreover, the growth inhibition was 46% in assay [3] (setting [7]); 92% (active) in assay [3] (setting [8]); 81.8% (active) in assay [3] (at 50.0 µM); 39% in assay [4] (setting [7]); 73% (active) in assay [4] (setting [8]); 39.5% in assay [4] (at 50.0 µM). The growth inhibition was 43% in assay [5] (setting [7]); 64% in assay [5] (setting [8]); 59.5% in assay [5] (at 50.0 µM); 51% in assay [6] (setting [7]); 88% (active) in assay [6] (setting [8]); 63% in assay [6] (at 50.0 µM).

In the case of `CC(=O)OCC(C(N)=O)(c1ccccc1)c1ccccc1`, the growth inhibition in assay [1] (setting [7]) was -5%; in assay [1] (setting [8]), 1%; in assay [1] (at 50.0 µM), -2.6%; in assay [2] (setting [7]) it was -2%; in assay [2] (setting [8]), 2%; in assay [2] (at 50.0 µM) it was -10%. For the same molecule, the growth inhibition in assay [3] (setting [7]) was -1%; in assay [3] (setting [8]) it was -5%; in assay [3] (at 50.0 µM), 12.8%; in assay [4] (setting [7]) it was -5%; in assay [4] (setting [8]), -3%; in assay [4] (at 50.0 µM), 91.5% (active). Moreover, the growth inhibition in assay [5] (setting [7]) was -7%; in assay [5] (setting [8]), -1%; in assay [5] (at 50.0 µM) it was 2.8%; in assay [6] (setting [7]) it was -6%; in assay [6] (setting [8]), -6%; in assay [6] (at 50.0 µM), 11%.

With `CC/C(Cl)=N\OC(=O)Nc1ccc(F)c(Cl)c1`, the growth inhibition in assay [1] (setting [7]) is -8%; in assay [1] (setting [8]), 98% (active); in assay [1] (at 50.0 µM), 58.5%; in assay [2] (setting [7]), 5%; in assay [2] (setting [8]), 96% (active); in assay [2] (at 50.0 µM), 84.4% (active). Further, the growth inhibition in assay [3] (setting [7]) was 36%; in assay [3] (setting [8]) it was 99% (active); in assay [3] (at 50.0 µM), 83.7% (active); in assay [4] (setting [7]), 31%; in assay [4] (setting [8]), 75% (active); in assay [4] (at 50.0 µM), 51%. The growth inhibition in assay [5] (setting [7]) was 5%; in assay [5] (setting [8]) it was 92% (active); in assay [5] (at 50.0 µM) it was 78.2% (active); in assay [6] (setting [7]), -8%; in assay [6] (setting [8]), 94% (active); in assay [6] (at 50.0 µM), 69.3%.

As to `O=NN(CCCl)C(=O)Oc1ccc(OC(=O)N(CCCl)N=O)cc1`, the growth inhibition in assay [1] (setting [7]) is 87% (active); in assay [1] (setting [8]) it was 92% (active); in assay [1] (at 50.0 µM), 59.6%; in assay [2] (setting [7]) it was 86% (active); in assay [2] (setting [8]) it was 99% (active); in assay [2] (at 50.0 µM), 91% (active). For the same molecule, the growth inhibition in assay [3] (setting [7]) was 93% (active); in assay [3] (setting [8]), 99% (active); in assay [3] (at 50.0 µM) it was 90.2% (active); in assay [4] (setting [7]), 53%; in assay [4] (setting [8]), 90% (active); in assay [4] (at 50.0 µM), 83.5% (active). Further, the growth inhibition in assay [5] (setting [7]) was 56%; in assay [5] (setting [8]) it was 93% (active); in assay [5] (at 50.0 µM), 84.5% (active); in assay [6] (setting [7]), 96% (active); in assay [6] (setting [8]) it was 97% (active); in assay [6] (at 50.0 µM) it was 90.6% (active).

For the molecule `Cc1ccc(S(=O)(=O)NNC(=O)c2sc(-c3nc(C)c(C(=O)NNS(=O)(=O)c4ccc(C)cc4)s3)nc2C)cc1`, the growth inhibition in assay [1] (setting [7]) is 2%; in assay [1] (setting [8]) it was 98% (active); in assay [1] (at 50.0 µM), 7.3%; in assay [2] (setting [7]) it was 2%; in assay [2] (setting [8]) it was 99% (active); in assay [2] (at 50.0 µM), 8%. Moreover, the growth inhibition in assay [3] (setting [7]) is 5%; in assay [3] (setting [8]) it was 99% (active); in assay [3] (at 50.0 µM), 83.5% (active); in assay [4] (setting [7]), 8%; in assay [4] (setting [8]), 98% (active); in assay [4] (at 50.0 µM) it was -43.5%. Besides, the growth inhibition in assay [5] (setting [7]) is 8%; in assay [5] (setting [8]) it was 98% (active); in assay [5] (at 50.0 µM) it was 14.3%; in assay [6] (setting [7]) it was 2%; in assay [6] (setting [8]), 98% (active); in assay [6] (at 50.0 µM), 15%.
